The results in this text go back to PubChem BioAssay.

Active and inactive are the calls of the source.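 The calls were made as follows, unless noted: active = visual image review flags a hit and inhibition of aggregation exceeds 20%; inconclusive = visual hit but inhibition at or below 20%; inactive = no hit on visual image review.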

One assay in a line: inhibitors of mutant huntingtin aggregation, primary screen, imaging, exon1htt(103Q)mCFP cells, high-content imaging (AID 483).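 Also: compound exposure lasted 3 days before fixation.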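 As to nuclei count: percent of the per-plate median nuclei count of sample wells.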 To be noted: exon1htt(103Q)mCFP cell line, aggregate imaging, at 2 µM; inhibition of aggregation: stronger effect = higher value; nuclei count: measured here: cell count, toxicity.
As to `CC(C)(Oc1ccc(Cl)cc1)C(=O)NCc1ccncc1`, the nuclei count came out at 96.4% and the inhibition of aggregation is -21% (inactive).
On the same counts, the results for `Cc1ccc(C)c(S(=O)(=O)NCc2cccnc2)c1` are 114% and -6.9% (inactive).
For `Cc1cc(-c2ccccc2)c(C#N)c(N)n1`, the inhibition of aggregation is -10.4% (inactive) and the nuclei count turned out to be 94.7%.
For `CCCCCc1c(C)nc(SCC(=O)O)[nH]c1=O`, the inhibition of aggregation is 12.9% (inactive) and the nuclei count came to 97.3%.
As for `COC(=O)c1ccc(NC(=O)C(C)N2C(=O)c3ccccc3C2=O)cc1` (stereo not given), the inhibition of aggregation was -7.5% (inactive) and the nuclei count stood at 103%.
Consider `O=C(Nc1cccnc1)c1cccc(NC(=O)c2ccco2)c1`, for which the nuclei count came out at 104% and the inhibition of aggregation is -3.4% (inactive).
The matching figures for `Cc1ccnc(NC(=O)CCC(=O)N(CC(=O)NC(C)(C)C)C2CCCC2)c1`: 113% and -6.2% (inactive).
On to `COCCNC(=O)CN(C)S(=O)(=O)c1ccc(Br)cc1`, for which the inhibition of aggregation was -10.4% (inactive) and the nuclei count was determined as 106%.
Turning to `CC(=O)NC(C)c1nc2ccccc2n1C(C)C` (stereo not given), the inhibition of aggregation is -2.2% (inactive) and the nuclei count was found to be 98.7%.
As for `COC(=O)C1CCN(C(=O)c2sc3nc(-c4ccc(F)cc4)cn3c2C)CC1`, the nuclei count came to 105% and the inhibition of aggregation was -14.7% (inactive).
On to `CC(Sc1nnnn1C)C(=O)Nc1ccc(Oc2ccccc2)cc1` (stereo not given), for which the inhibition of aggregation was -25.9% (inactive) and the nuclei count was 105%.
Take `c1ccc(Cn2nnnc2C(c2cccs2)N2CCSCC2)cc1` (stereo not given): the nuclei count was found to be 110% and the inhibition of aggregation is -0.3% (inactive).
Consider `Cn1c(=O)[nH]c(=O)c2c1nc(NCCCn1ccnc1)n2Cc1cccc(Br)c1`, for which the inhibition of aggregation is 8.6% (inactive) and the nuclei count was 68.9%.
Turning to `CCOC(=O)N1CCN(C(=O)c2c(-c3ccccc3)noc2C)CC1`, the inhibition of aggregation was -5.9% (inactive) and the nuclei count stood at 107%.
For `COc1ccc2c(c1OC)C(=O)N(c1ccc3c(c1)CCC3)C2=O`, the inhibition of aggregation was -0.9% (inactive) and the nuclei count stood at 103%.
For the molecule `Cc1ccc(NC(=O)C2CCCN(S(=O)(=O)c3cnc[nH]3)C2)cc1C` (stereo not given), the nuclei count was 106% and the inhibition of aggregation is 11.8% (inactive).
The matching figures for `O=C(Cn1ncc2c1-c1ccccc1OC2)N1CCN(c2ccccn2)CC1`: 131% and -24.9% (inactive).
On the same counts, the results for `C/C=C/c1ccc(OCCn2cncn2)c(OC)c1` are 132% and -27.6% (inactive).
For `Cc1c(C(=O)OC2CCCCC2)[nH]c2c1C(=O)CC(C)(C)C2`, the nuclei count came to 108% and the inhibition of aggregation is -22% (inactive).
For the molecule `COc1ccccc1N1C(=O)CC(Sc2nc(C)cc(C)n2)C1=O` (stereo not given), the nuclei count was found to be 95.3% and the inhibition of aggregation is 15% (inactive).
The matching figures for `Cc1nc(SCCC(=O)O)c2ccccc2n1`: 112% and 9.6% (inactive).
Consider `Nc1sccc1C(=O)c1ccc(Cl)cc1`, for which the nuclei count is 92% and the inhibition of aggregation was 7.1% (inactive).
Take `Cc1ccccc1Cn1ccc(NC(=O)c2onc(C)c2Cl)n1`: the nuclei count was found to be 118% and the inhibition of aggregation was 28.9% (inactive).
Consider `Nc1c(C(=O)NCCN2CCOCC2)c2nc3ccccc3nc2n1-c1ccc2c(c1)OCO2`, for which the nuclei count worked out at 96.7% and the inhibition of aggregation was -2.4% (inactive).
For `Cc1cc(C(=O)Nc2nc3c(s2)CCCC3)cs1`, the nuclei count amounted to 111% and the inhibition of aggregation is -12.3% (inactive).
As to `COC(=O)CNc1nc(C2CC2)nc2c1nnn2Cc1ccccc1Cl`, the inhibition of aggregation was -0.3% (inactive) and the nuclei count is 83.5%.
The matching figures for `CCN1CCN(C(c2ccc(F)cc2)c2nnnn2Cc2cccs2)CC1` (stereo not given): 1.9% (inactive) and 48.7%.
Regarding `O=C1CN(c2nc3ccccc3n3cnnc23)CC(=O)N1CCc1ccccc1`, the nuclei count worked out at 112% and the inhibition of aggregation was -13% (inactive).
With `O=S(=O)(c1ccc(S(=O)(=O)N2CCN3CCCC3C2)cc1)N1CCCC1` (stereo not given), the inhibition of aggregation was 31.8% (inactive) and the nuclei count turned out to be 49.8%.
The matching figures for `O=C1CC(c2cccc(Cl)c2)Cc2nc(N3CCN(c4ccccc4)CC3)ncc21` (stereo not given): -8.3% (inactive) and 111%.
The matching figures for `CCC1SC2=NC(C)=C(C(=O)OC)C(c3ccc(C)cc3)N2C1=O` (stereo not given): -9.6% (inactive) and 111%.
On to `O=C(CN1CCC(NC(=O)c2ccc(F)cc2)CC1)NCc1ccccc1F`, for which the inhibition of aggregation is -0.1% (inactive) and the nuclei count came to 101%.
Consider `COC(=O)C(C)NC(=O)C12CC3CC(CC(C3)C1)C2` (stereo not given), for which the nuclei count is 103% and the inhibition of aggregation was 13.2% (inactive).
For the molecule `Cc1ccc(S(=O)(=O)NC(=O)c2cc(C)n(CCCn3ccnc3)c2C)cc1`, the inhibition of aggregation is 9.2% (inactive) and the nuclei count turned out to be 92.3%.
In the case of `O=S(=O)(NCC(c1cccnc1)N1CCN(c2ccccc2)CC1)c1cc(F)ccc1F` (stereo not given), the nuclei count was found to be 51.3% and the inhibition of aggregation was 9% (inactive).
On to `COc1ccc2ccccc2c1CN1CCN(C)CC1`, for which the inhibition of aggregation was -14.9% (inactive) and the nuclei count was found to be 93.7%.
Consider `CCOC(=O)/C=C1\CC(=O)Nc2nonc2N1`, for which the nuclei count was determined as 105% and the inhibition of aggregation was 2% (inactive).
Consider `CCn1ncc(Cl)c1C(=O)Nc1ccncc1`, for which the inhibition of aggregation is -21.9% (inactive) and the nuclei count was determined as 56.2%.
On to `Cn1c(=O)cc(OCC(=O)NCCCN2CCN(c3cccc(Cl)c3)CC2)c2ccccc21`, for which the nuclei count came out at 98.2% and the inhibition of aggregation is -42.4% (inactive).
As to `CCOc1cc(C(=O)N(C)Cc2cc3cc(OC)ccc3[nH]c2=O)cc(OCC)c1OCC`, the nuclei count was 83.8% and the inhibition of aggregation was 18.6% (inactive).

The next assay in a line: inhibitors of E-selectin induction by TNFa, primary screen, imaging, HUVEC, immunofluorescence, MLSMR starter and 10KST1 sets (AID 487;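 active = visually confirmed hit in the image check and inhibition above 20%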;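 as to inhibition: signal is fraction of cell area covered by stained E-selectin grains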;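 as to nuclei count: 100% = median nuclei count of all wells on the same plate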). To be noted: HUVEC TNFalpha-induced E-selectin immunofluorescence imaging, at 2 µM; inhibition: stronger effect = higher value; nuclei count: measured here: cell number, toxicity.
Broadly, the inhibition is the change of the read-out against control, counted positive when it falls. Consider `CC(C)(Oc1ccc(Cl)cc1)C(=O)NCc1ccncc1`, for which the nuclei count came to 113% and the inhibition is -85.3% (inactive).
As to `Cc1ccc(C)c(S(=O)(=O)NCc2cccnc2)c1`, the nuclei count came out at 119% and the inhibition is -89.8% (inactive).
Consider `Cc1cc(-c2ccccc2)c(C#N)c(N)n1`, for which the inhibition is -11.3% (inactive) and the nuclei count worked out at 115%.
Turning to `CCCCCc1c(C)nc(SCC(=O)O)[nH]c1=O`, the inhibition was -31.8% (inactive) and the nuclei count came out at 106%.
The matching figures for `COC(=O)c1ccc(NC(=O)C(C)N2C(=O)c3ccccc3C2=O)cc1` (stereo not given): -39.9% (inactive) and 108%.
Consider `O=C(Nc1cccnc1)c1cccc(NC(=O)c2ccco2)c1`, for which the inhibition is 13.4% (inactive) and the nuclei count is 115%.
Turning to `Cc1ccnc(NC(=O)CCC(=O)N(CC(=O)NC(C)(C)C)C2CCCC2)c1`, the inhibition was -105% (inactive) and the nuclei count was 89.5%.
For the molecule `COCCNC(=O)CN(C)S(=O)(=O)c1ccc(Br)cc1`, the nuclei count is 110% and the inhibition is 24.8% (inactive).
The matching figures for `CC(=O)NC(C)c1nc2ccccc2n1C(C)C` (stereo not given): 121% and -50.6% (inactive).
`COC(=O)C1CCN(C(=O)c2sc3nc(-c4ccc(F)cc4)cn3c2C)CC1`: the inhibition was -65.8% (inactive) and the nuclei count turned out to be 120%.
With `CC(Sc1nnnn1C)C(=O)Nc1ccc(Oc2ccccc2)cc1` (stereo not given), the nuclei count worked out at 125% and the inhibition was -72.3% (inactive).
On the same counts, the results for `c1ccc(Cn2nnnc2C(c2cccs2)N2CCSCC2)cc1` (stereo not given) are 95.9% and -56.7% (inactive).
On the same counts, the results for `Cn1c(=O)[nH]c(=O)c2c1nc(NCCCn1ccnc1)n2Cc1cccc(Br)c1` are 112% and -53.6% (inactive).
Take `CCOC(=O)N1CCN(C(=O)c2c(-c3ccccc3)noc2C)CC1`: the inhibition is -27.3% (inactive) and the nuclei count worked out at 106%.
As for `COc1ccc2c(c1OC)C(=O)N(c1ccc3c(c1)CCC3)C2=O`, the inhibition is -10.6% (inactive) and the nuclei count amounted to 107%.
As to `Cc1ccc(NC(=O)C2CCCN(S(=O)(=O)c3cnc[nH]3)C2)cc1C` (stereo not given), the inhibition was -102% (inactive) and the nuclei count turned out to be 134%.
As for `O=C(Cn1ncc2c1-c1ccccc1OC2)N1CCN(c2ccccn2)CC1`, the nuclei count turned out to be 111% and the inhibition is -55.8% (inactive).
For `C/C=C/c1ccc(OCCn2cncn2)c(OC)c1`, the inhibition was -73.8% (inactive) and the nuclei count is 120%.
As for `Cc1c(C(=O)OC2CCCCC2)[nH]c2c1C(=O)CC(C)(C)C2`, the inhibition was 14.6% (inactive) and the nuclei count stood at 68.9%.
`COc1ccccc1N1C(=O)CC(Sc2nc(C)cc(C)n2)C1=O` (stereo not given): the inhibition is -30.9% (inactive) and the nuclei count was 90.9%.
For the molecule `Cc1nc(SCCC(=O)O)c2ccccc2n1`, the nuclei count came to 105% and the inhibition was 40.9% (inactive).
For the molecule `Nc1sccc1C(=O)c1ccc(Cl)cc1`, the inhibition is -146% (inactive) and the nuclei count turned out to be 103%.
`Cc1ccccc1Cn1ccc(NC(=O)c2onc(C)c2Cl)n1`: the nuclei count is 106% and the inhibition was -52.1% (inactive).
Regarding `Nc1c(C(=O)NCCN2CCOCC2)c2nc3ccccc3nc2n1-c1ccc2c(c1)OCO2`, the nuclei count is 74% and the inhibition is -53.1% (inactive).
For the molecule `Cc1cc(C(=O)Nc2nc3c(s2)CCCC3)cs1`, the nuclei count is 107% and the inhibition is -6.3% (inactive).
On to `COC(=O)CNc1nc(C2CC2)nc2c1nnn2Cc1ccccc1Cl`, for which the nuclei count worked out at 97.5% and the inhibition is 16.5% (inactive).
Take `CCN1CCN(C(c2ccc(F)cc2)c2nnnn2Cc2cccs2)CC1` (stereo not given): the inhibition is -35.5% (inactive) and the nuclei count is 96.1%.
Take `O=C1CN(c2nc3ccccc3n3cnnc23)CC(=O)N1CCc1ccccc1`: the nuclei count amounted to 116% and the inhibition is -66% (inactive).
For the molecule `O=S(=O)(c1ccc(S(=O)(=O)N2CCN3CCCC3C2)cc1)N1CCCC1` (stereo not given), the inhibition was 34.6% (inactive) and the nuclei count was 85%.
`O=C1CC(c2cccc(Cl)c2)Cc2nc(N3CCN(c4ccccc4)CC3)ncc21` (stereo not given): the inhibition is -57.1% (inactive) and the nuclei count was found to be 140%.
On to `CCC1SC2=NC(C)=C(C(=O)OC)C(c3ccc(C)cc3)N2C1=O` (stereo not given), for which the nuclei count was 103% and the inhibition was -57.6% (inactive).
On to `O=C(CN1CCC(NC(=O)c2ccc(F)cc2)CC1)NCc1ccccc1F`, for which the inhibition is -192% (inactive) and the nuclei count amounted to 110%.
In the case of `COC(=O)C(C)NC(=O)C12CC3CC(CC(C3)C1)C2` (stereo not given), the nuclei count was determined as 124% and the inhibition is -31% (inactive).
Turning to `Cc1ccc(S(=O)(=O)NC(=O)c2cc(C)n(CCCn3ccnc3)c2C)cc1`, the inhibition is -86.6% (inactive) and the nuclei count is 108%.
Regarding `O=S(=O)(NCC(c1cccnc1)N1CCN(c2ccccc2)CC1)c1cc(F)ccc1F` (stereo not given), the nuclei count turned out to be 115% and the inhibition is -75.8% (inactive).
Turning to `COc1ccc2ccccc2c1CN1CCN(C)CC1`, the inhibition is -40.6% (inactive) and the nuclei count was determined as 123%.
Turning to `CCOC(=O)/C=C1\CC(=O)Nc2nonc2N1`, the inhibition is -22.6% (inactive) and the nuclei count stood at 118%.
On the same counts, the results for `CCn1ncc(Cl)c1C(=O)Nc1ccncc1` are -41% (inactive) and 101%.
On the same counts, the results for `Cn1c(=O)cc(OCC(=O)NCCCN2CCN(c3cccc(Cl)c3)CC2)c2ccccc21` are -83.7% (inactive) and 128%.
For the molecule `CCOc1cc(C(=O)N(C)Cc2cc3cc(OC)ccc3[nH]c2=O)cc(OCC)c1OCC`, the nuclei count was determined as 211% and the inhibition is -174% (inactive).
